Screens deposited in PubChem BioAssay by The Scripps Research Institute Molecular Screening Center.
The list is not random: actives were taken first. Their share in the collection is about 4.2%.
hcDAF-12 act = H. contortus DAF-12 activation, primary screen; HEK293 hcDAF-12 lit1-tk-luc reporter, luminescence; 0% DMSO, 100% Δ7-dafachronic acid; activation, % at 6.8 µM; actives 1.4% (n = 370,000);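 active = activation above the mean of all tested compounds plus 3 SD, cut at about 5.5% in these data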;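 also: 100% = response to 3 µM Δ7-dafachronic acid high control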
DAX1 StAR inh = blocks DAX1 repression of SF-1 activated StAR promoter | HEK293T StAR-luciferase reporter, SF-1/DAX-1 repression relief | inhibition, % at 6.8 µM | actives 1.1% (n = 370,000);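 active = inhibition above the mean over all tested compounds plus 3 SD, cut at about 3.6% in these data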;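 also: 0% = DAX-1 cells with DMSO and 100% = cells lacking DAX-1 with DMSO; higher inhibition means more luminescence from relief of DAX-1 repression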
hgDAF12 agonist = activates the H. glycines DAF-12 receptor ligand-binding domain; actives 1.8% (n = 370,000); AID 687014; HEK293 GAL4-hgDAF12 UAS-luciferase reporter, agonist luminescence; normalized to butyrate control; activation, % at 6.8 µM;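 active = activation above a cutoff set at the mean of all screened compounds plus 3 SD, cut at about 10% in these data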;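 also: 0% = DMSO wells and 100% = sodium butyrate wells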
SMARCA2 activ = activators of SMARCA2 function | MG213 cells, MMTV-luciferase reporter, dexamethasone, overnight | activation, % at 9.1 µM | actives 1% (n = 370,000) | AID 652017; in the data active = activation above about 7.8%;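 also: 0% = vehicle wells and 100% = reference activator wells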
ssDAF12 agonist = activates DAF-12 receptor from parasite S. stercoralis; HEK293 ssDAF-12/GRIP1 lit1-tk-luc reporter, luminescence; % of 3 µM dafachronic acid response; activation, % at 6.8 µM; actives 1% (n = 370,000);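 active = activation above the mean over all tested compounds plus 3 SD, cut at about 0.9% in these data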;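 also: 0% = DMSO-only wells and 100% = 3 µM delta7-dafachronic acid wells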
Active calls of the source: *.

`CCCCCCN1CCS(=O)(=O)N(Cc2ccc(Cl)cc2)C(C(=O)OC)C1` (stereo not drawn) gave hcDAF-12 act -0.2, DAX1 StAR inh -0.3, hgDAF12 agonist -1.5, SMARCA2 activ -0.4 and ssDAF12 agonist -1.2.
O=C(CCN1C(=O)/C(=C\c2ccccc2F)SC1=S)Nc1ccc(C(=O)O)c(O)c1 was read as hcDAF-12 act 0.3, DAX1 StAR inh 3.9*, hgDAF12 agonist 0.6, SMARCA2 activ 0.8 and ssDAF12 agonist -0.6.
O=C(/C=C/c1cccc(F)c1)OCC(=O)c1ccc[nH]1 was read as hcDAF-12 act 0.1, DAX1 StAR inh -2.1, hgDAF12 agonist 8.7, SMARCA2 activ 7.9* and ssDAF12 agonist -0.3.
For CCCC1CCC2(CC1)CCC2OC(=S)NCc1cccc(OC)c1 (stereo not drawn) the results were hcDAF-12 act -0.6, hgDAF12 agonist 3.5 and ssDAF12 agonist -0.1.
COc1ccc(NC(=O)C2CC(=O)N/C(=N/N=C/c3ccco3)S2)cc1 (stereo not drawn) was read as hcDAF-12 act -1.1, DAX1 StAR inh -0.2, hgDAF12 agonist -2.1, SMARCA2 activ -3.9 and ssDAF12 agonist -1.7.
For Cc1cccn2cc(CCNC(=O)c3ccc(Br)o3)nc12 the results were hcDAF-12 act 6.0*, DAX1 StAR inh 0.7, hgDAF12 agonist 4.6, SMARCA2 activ -1.0 and ssDAF12 agonist 1.3*.
For CCOC(=O)C(Cc1ccccc1)NC(=O)CCc1c(C)nc2ncnn2c1C (stereo not drawn) the results were hcDAF-12 act 5.7*, DAX1 StAR inh 0.3, hgDAF12 agonist 0.5, SMARCA2 activ -3.4 and ssDAF12 agonist -0.7.
Screening CCOC(=O)[C@@]12CN(C(=O)OC(C)(C)C)CC=C1N(Cc1ccc(OC)cc1)C(=O)[C@H]2CC(=O)NCCC(C)C returned hcDAF-12 act -2.6, DAX1 StAR inh -0.7, hgDAF12 agonist -1.8, SMARCA2 activ -3.2 and ssDAF12 agonist -1.3.
`Fc1cccc(Cc2c(-c3cccc(Br)c3)nc3ccc(Br)cn23)c1` gave hcDAF-12 act -0.8, DAX1 StAR inh 2.3, hgDAF12 agonist 9.9, SMARCA2 activ 2.7 and ssDAF12 agonist -0.3.
CSc1nnc2c3cc(F)ccc3n(C)c2n1 was read as hcDAF-12 act 5.5, DAX1 StAR inh 0.0, hgDAF12 agonist 5.7, SMARCA2 activ -0.4 and ssDAF12 agonist 1.0*.
For CC1CCCN(CCCNS(=O)(=O)c2cc3c(cc2Br)CCN3C(=O)C2CC2)C1 (stereo not drawn) the results were hcDAF-12 act -0.1, DAX1 StAR inh 1.9, hgDAF12 agonist 3.3, SMARCA2 activ 0.8 and ssDAF12 agonist -0.3.
`COC(=O)c1cc(S(=O)(=O)NCC2CCN(C(=O)C(=O)c3cc4ccccc4o3)CC2)cs1` gave hcDAF-12 act -3.0, DAX1 StAR inh 0.2, hgDAF12 agonist 2.2, SMARCA2 activ -7.1 and ssDAF12 agonist -0.9.
Screening Cc1cccn2c(=O)c3cc(C(=O)NCCc4ccccc4)sc3nc12 returned hcDAF-12 act 4.8, DAX1 StAR inh 0.4, hgDAF12 agonist 0.4, SMARCA2 activ -1.5 and ssDAF12 agonist 1.0*.
`Cc1nc2ccc(NC(=O)C3COc4ccccc4O3)cc2s1` (stereo not drawn) gave hcDAF-12 act 2.9, DAX1 StAR inh 2.3, hgDAF12 agonist 11.5*, SMARCA2 activ 1.4 and ssDAF12 agonist -0.9.
COc1ccc(Cn2cc(CN3CC(N4CCCC4)CS3(=O)=O)nn2)cc1 (stereo not drawn) was read as hcDAF-12 act -0.2, DAX1 StAR inh 4.4*, hgDAF12 agonist 1.6, SMARCA2 activ 2.4 and ssDAF12 agonist -0.2.
`CCC(c1nnnn1-c1ccc2c(c1)OCCO2)N1CCN(c2ccccn2)CC1` (stereo not drawn) gave hcDAF-12 act -1.2, DAX1 StAR inh -2.1, hgDAF12 agonist 1.8, SMARCA2 activ -2.1 and ssDAF12 agonist -0.6.
Screening O=C(NCCc1ccccc1)c1cnc2ccccc2n1 returned hcDAF-12 act 5.2, DAX1 StAR inh 1.5, hgDAF12 agonist 13.0*, SMARCA2 activ 6.0 and ssDAF12 agonist -0.3.
Screening COc1ccc(C(=O)O/N=C(\N)c2ccncc2)cc1OC returned hcDAF-12 act 0.2, DAX1 StAR inh -0.2, hgDAF12 agonist 4.5, SMARCA2 activ 2.6 and ssDAF12 agonist -1.0.
Screening Cc1ccc(S(=O)(=O)N2[C@H](CC(=O)c3ccccc3)OC[C@@H]2C(C)C)cc1 returned hcDAF-12 act 0.6, DAX1 StAR inh -1.0, hgDAF12 agonist 0.6, SMARCA2 activ -1.3 and ssDAF12 agonist -0.8.
`CCCNC(=O)C1(C)CCCN(CC(=O)c2ccccc2OC)C1` (stereo not drawn) gave hcDAF-12 act 1.9, DAX1 StAR inh -1.2, hgDAF12 agonist 2.1, SMARCA2 activ -1.7 and ssDAF12 agonist -0.9.
`CN1CCN(Cc2coc3c(Cl)cc(Cl)cc3c2=O)CC1` gave hcDAF-12 act 0.6, DAX1 StAR inh 0.3, hgDAF12 agonist -2.6, SMARCA2 activ -0.7 and ssDAF12 agonist 1.3*.
Screening CSc1ccccc1C(=O)Nc1nc2ccccc2[nH]1 returned hcDAF-12 act 5.6, DAX1 StAR inh 3.8*, hgDAF12 agonist 9.9, SMARCA2 activ 7.5 and ssDAF12 agonist 0.0.
For COc1ccc(CN2C3=N[C@H](c4ccccc4)CC(=O)N3/C(=C\c3ccccc3)C2c2ccco2)c(OC)c1 (stereo partly drawn) the results were hcDAF-12 act 0.5, DAX1 StAR inh 0.1, hgDAF12 agonist -1.3, SMARCA2 activ -1.5 and ssDAF12 agonist -0.4.
Screening CCCc1cn(-c2ccc3c(c2)[C@]2(CC(=O)N(C)C2c2ccccc2)C(=O)N3CC(C)C)nn1 (stereo partly drawn) returned hcDAF-12 act -0.3, DAX1 StAR inh -0.9, hgDAF12 agonist 2.5, SMARCA2 activ 1.1 and ssDAF12 agonist -0.4.
For CCCCOCCCNC(=O)C[C@H]1C[C@@]2(C(=O)OC)C(=C[C@H](C(C)C)O[C@@H]2C2CC2)N(Cc2ccc3c(c2)OCO3)C1=O the results were hcDAF-12 act 0.8, DAX1 StAR inh -0.1, hgDAF12 agonist -3.4, SMARCA2 activ -2.9 and ssDAF12 agonist -1.9.
`COC(=O)[C@@]12CCCCC3=C1N(CCC3)C(=O)[C@H]2CC(=O)N1CCN(C(=O)C2CC2)CC1` gave hcDAF-12 act -1.2, DAX1 StAR inh 0.3, hgDAF12 agonist 2.0, SMARCA2 activ -2.7 and ssDAF12 agonist -1.0.
For COc1cc(C(=O)Nc2nccs2)c(Br)c(OC)c1OC the results were hcDAF-12 act -1.0, DAX1 StAR inh -1.0, hgDAF12 agonist -2.8, SMARCA2 activ -4.4 and ssDAF12 agonist -1.2.
O=C(N/N=C/CCc1ccccc1)c1ccccc1 was read as hcDAF-12 act 0.8, DAX1 StAR inh 3.0, hgDAF12 agonist 10.8*, SMARCA2 activ -0.6 and ssDAF12 agonist 0.3.
Screening O=C(Nc1ccc(N=Nc2ccccc2)cc1)c1ccccc1Cl returned hcDAF-12 act 2.2, DAX1 StAR inh 3.9*, hgDAF12 agonist 11.3*, SMARCA2 activ 3.9 and ssDAF12 agonist -0.8.
`COc1ccc(-c2cc(CS(=O)(=O)c3ccccc3)on2)cc1` gave hcDAF-12 act 1.4, DAX1 StAR inh 3.4, hgDAF12 agonist 13.2*, SMARCA2 activ 3.2 and ssDAF12 agonist -0.5.
